The source made the active and inactive calls.
Columns and labels:
[1] = test system: Plasmodium falciparum Sir2 (PF13_0152, Sir2A); assay: Plasmodium falciparum Sir2A binding compounds – biochemical, small-molecule microarray, 635 nm fluorescence, primary screen (AID 1098); conditions: fluorescence 635 nm, higher = more signal;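 note: score merges spot fluorescence intensity with its signal-to-noise ratio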
[2] = probe aDKK1 binding to arrayed compounds – biochemical, biotinylated probe, 635/667 nm fluorescence, primary screen (AID 1099); conditions: small-molecule microarray, higher = more signal;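 note: score merges 667nm spot fluorescence with signal to noise across triplicate slides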
[3] = probe aCHRDL2 binding to arrayed compounds – biochemical, biotinylated probe, 635/667 nm fluorescence, primary screen (AID 1100); conditions: small-molecule microarray, higher = more signal
[4] = change in splice reporter luminescence, either direction, cell-based, HEK293, spliceosome inhibition project, primary screen (AID 1101); conditions: HEK293 splicing luciferase reporter, 24 h, higher = more signal, called active from +8 up or from −8 down;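 note: HEK293 cells carrying a splicing-competent luciferase reporter gene; test concentration not given here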
[5] = target: Fibroblast growth factor 10 (Homo sapiens) (UniProt O15520); assay: compounds binding fibroblast growth factor 10 – biochemical, small-molecule microarray, 635 nm fluorescence, primary screen (AID 1102); conditions: FGF10 binding, fluorescence 635 nm, higher = more signal
Fibroblast growth factor 10 (Homo sapiens), sequence (O15520 whole entry, looked up): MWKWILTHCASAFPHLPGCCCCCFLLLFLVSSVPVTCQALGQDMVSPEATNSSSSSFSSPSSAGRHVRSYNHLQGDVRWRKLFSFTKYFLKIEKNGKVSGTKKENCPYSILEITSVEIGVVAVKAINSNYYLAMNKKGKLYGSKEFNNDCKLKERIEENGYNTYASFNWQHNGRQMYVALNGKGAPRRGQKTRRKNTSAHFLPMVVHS

[6] = test system: glycogen synthase kinase-3 (GSK3A per assay name; protocol says GSK3B); assay: compounds binding glycogen synthase kinase-3 – biochemical, small-molecule microarray, 635 nm fluorescence, GSK3A, primary screen (AID 1103); conditions: fluorescence 635 nm, higher = more signal; note: the record names both GSK3A and GSK3B
[7] = target: Epidermal growth factor receptor (Homo sapiens) (UniProt P00533); assay: compounds binding epidermal growth factor receptor – biochemical, small-molecule microarray, 635 nm fluorescence, primary screen (AID 1104); conditions: EGFR binding, higher = more signal;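 note: score merges 667 nm emission intensity with spot signal to noise over triplicate slides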
Epidermal growth factor receptor (Homo sapiens), sequence (P00533 whole entry, looked up): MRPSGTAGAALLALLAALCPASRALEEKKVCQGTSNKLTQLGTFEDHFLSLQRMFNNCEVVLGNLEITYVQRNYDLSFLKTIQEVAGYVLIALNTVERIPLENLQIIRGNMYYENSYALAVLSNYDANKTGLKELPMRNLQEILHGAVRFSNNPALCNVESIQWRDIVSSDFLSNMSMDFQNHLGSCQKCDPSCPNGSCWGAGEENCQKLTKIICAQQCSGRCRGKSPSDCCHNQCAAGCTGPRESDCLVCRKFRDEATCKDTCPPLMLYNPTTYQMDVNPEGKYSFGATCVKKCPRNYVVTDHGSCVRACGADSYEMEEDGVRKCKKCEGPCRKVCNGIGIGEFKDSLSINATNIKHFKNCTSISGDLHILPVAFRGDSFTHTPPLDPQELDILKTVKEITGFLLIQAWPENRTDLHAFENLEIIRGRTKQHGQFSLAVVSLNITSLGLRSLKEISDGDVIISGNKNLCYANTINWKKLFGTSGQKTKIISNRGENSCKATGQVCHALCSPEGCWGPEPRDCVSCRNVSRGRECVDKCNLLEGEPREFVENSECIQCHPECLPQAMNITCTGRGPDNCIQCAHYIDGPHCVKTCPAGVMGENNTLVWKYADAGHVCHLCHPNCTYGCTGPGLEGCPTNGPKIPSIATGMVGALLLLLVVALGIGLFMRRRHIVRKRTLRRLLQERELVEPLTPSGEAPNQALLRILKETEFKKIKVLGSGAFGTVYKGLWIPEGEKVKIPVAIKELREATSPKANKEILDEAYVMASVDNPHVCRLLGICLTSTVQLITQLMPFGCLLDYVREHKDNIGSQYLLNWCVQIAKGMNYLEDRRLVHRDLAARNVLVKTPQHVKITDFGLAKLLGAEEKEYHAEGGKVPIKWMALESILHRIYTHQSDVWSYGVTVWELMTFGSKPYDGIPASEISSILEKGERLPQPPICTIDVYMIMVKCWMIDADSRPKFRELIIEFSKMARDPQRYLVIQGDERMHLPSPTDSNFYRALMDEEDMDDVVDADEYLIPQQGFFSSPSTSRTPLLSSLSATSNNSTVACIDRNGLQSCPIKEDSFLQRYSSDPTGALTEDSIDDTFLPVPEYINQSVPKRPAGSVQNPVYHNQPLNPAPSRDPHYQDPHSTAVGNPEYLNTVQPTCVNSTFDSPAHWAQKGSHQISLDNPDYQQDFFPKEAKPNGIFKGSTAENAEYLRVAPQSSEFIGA

[8] = target: Follistatin-related protein 3 (Homo sapiens) (UniProt O95633); assay: compounds binding follistatin-related protein 3 – biochemical, small-molecule microarray, 635 nm fluorescence, primary screen (AID 1105); conditions: FSTL3 binding, higher = more signal;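 note: score merges emission near 667 nm and signal to noise per printed spot across three slides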
Follistatin-related protein 3 (Homo sapiens), sequence (O95633 whole entry, looked up): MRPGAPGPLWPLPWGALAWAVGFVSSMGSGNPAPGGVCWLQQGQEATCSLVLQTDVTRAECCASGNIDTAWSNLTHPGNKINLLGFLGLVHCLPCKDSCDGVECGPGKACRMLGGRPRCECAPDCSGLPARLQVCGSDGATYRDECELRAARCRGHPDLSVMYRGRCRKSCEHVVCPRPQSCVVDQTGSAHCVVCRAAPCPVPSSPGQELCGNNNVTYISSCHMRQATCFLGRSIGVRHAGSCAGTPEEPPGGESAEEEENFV

[9] = target: Dickkopf-related protein 1 (Homo sapiens) (UniProt O94907); assay: small molecules binding DKK1 protein – biochemical, small-molecule microarray, 635 nm fluorescence scan, primary screen (AID 1106); conditions: higher = more signal;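 note: score merges emission near 667 nm with signal to noise over three replicate slides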
Dickkopf-related protein 1 (Homo sapiens), sequence (O94907 whole entry, looked up): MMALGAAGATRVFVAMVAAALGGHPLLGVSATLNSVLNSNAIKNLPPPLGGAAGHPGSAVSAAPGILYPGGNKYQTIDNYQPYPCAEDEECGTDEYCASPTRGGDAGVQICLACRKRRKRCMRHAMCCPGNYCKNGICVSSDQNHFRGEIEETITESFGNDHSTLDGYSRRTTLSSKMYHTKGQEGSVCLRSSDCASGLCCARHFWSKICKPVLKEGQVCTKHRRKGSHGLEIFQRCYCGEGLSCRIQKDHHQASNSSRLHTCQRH

[10] = test system: Inhibin beta A chain (activin A); assay: small molecules binding activin A – biochemical, small-molecule microarray, 635 nm fluorescence scan, primary screen (AID 1107); conditions: INHBA, higher = more signal;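 note: mouse activin A protein probed at 4.33 µg/mL on printed slides; score merges bound-protein fluorescence near 667 nm with spot signal-to-noise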
[11] = test system: Human papillomavirus type 1a protein E7 (residues 44-93); assay: small molecules binding HPV E7 44-93 – biochemical, small-molecule microarray, residues 44-93, 635 nm fluorescence, primary screen (AID 1108); conditions: fluorescence 635 nm, higher = more signal;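 note: E7 fragment applied at 1 µg/mL in TBST for 1 h at 4 C; score combines spot fluorescence with its signal to noise ratio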
[12] = hepatitis C replication reporter changes, two-sided – Huh7 cells, luciferase reporter, HCV replication inhibitor project, primary screen (AID 1109); conditions: Huh7 HCV replicon luciferase reporter, 48 h; higher = more signal;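 note: huh7 hepatoma cells harbouring a luciferase neomycin HCV replicon reporter; luciferase luminescence as measure of HCV replicon replication; test concentration not given here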
[13] = target: Left-right determination factor 2 (Homo sapiens) (UniProt O00292); assay: small molecules binding LEFTY2 protein – biochemical, small-molecule microarray, 635 nm fluorescence scan, primary screen (AID 1110); conditions: higher = more signal
Left-right determination factor 2 (Homo sapiens), sequence (O00292 whole entry, looked up): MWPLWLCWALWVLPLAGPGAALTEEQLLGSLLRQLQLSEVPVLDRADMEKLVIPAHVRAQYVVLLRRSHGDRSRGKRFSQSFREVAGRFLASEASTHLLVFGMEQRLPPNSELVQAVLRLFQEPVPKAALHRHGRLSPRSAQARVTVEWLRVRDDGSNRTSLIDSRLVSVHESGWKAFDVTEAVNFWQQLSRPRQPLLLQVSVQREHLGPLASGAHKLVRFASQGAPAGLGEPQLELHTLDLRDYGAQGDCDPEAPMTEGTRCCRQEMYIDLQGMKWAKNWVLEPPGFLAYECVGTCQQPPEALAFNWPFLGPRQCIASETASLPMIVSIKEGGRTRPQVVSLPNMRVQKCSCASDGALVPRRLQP

[14] = target: Calmodulin-1 (Homo sapiens) (UniProt P0DP23); assay: small molecules binding calmodulin-1 with EGTA – biochemical, small-molecule microarray, Cy5-labelled CALM1, profiling panel (AID 1111); conditions: Cy5-CALM1 binding fluorescence, higher = more signal;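 note: labelled calmodulin applied in Tris saline Tween buffer holding calcium plus EGTA and DTT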
[15] = target: Calmodulin-1 (Homo sapiens) (UniProt P0DP23); assay: small molecules binding Ca-loaded calmodulin-1 – biochemical, small-molecule microarray, Cy5-labelled CALM1, plus calcium, artefact control for SMM control-protein annotation, profiling panel (AID 1112); conditions: Cy5-CALM1 binding fluorescence, higher = more signal;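 note: score merges spot fluorescence with signal to noise from triplicate slides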
[16] = probe aWnt5a binding to arrayed compounds – biochemical, biotinylated probe, 635/667 nm fluorescence, primary screen (AID 1113); conditions: small-molecule microarray, higher = more signal;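 note: score merges 667 nm fluorescence intensity with signal-to-noise per printed feature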
[17] = probe aShh binding to arrayed compounds – biochemical, biotinylated probe, 635/667 nm fluorescence, primary screen (AID 1114); conditions: small-molecule microarray, higher = more signal;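 note: probe is biotin-labelled aShh protein from a stem cell growth factor screen; measures binding of labelled protein to compounds printed on the slide; score merges feature fluorescence at 667 nm with signal-to-noise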
[18] = probe aNog binding to arrayed compounds – biochemical, biotinylated probe, 635/667 nm fluorescence, primary screen (AID 1115); conditions: small-molecule microarray, higher = more signal;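 note: probe is biotinylated aNog protein used at 0.15 µg/mL for 1 h at 4 C; z-score combines 667 nm fluorescence of each spot with its signal to noise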
[19] = target: Torsin-1A-interacting protein 1 (Homo sapiens) (UniProt Q5JTV8); assay: compound microarray binding of lysate hLAP1 – cell lysate, small-molecule microarray, COS7 lysate, 635/667 nm fluorescence, primary screen (AID 1116); conditions: 635 nm fluorescence, higher = more signal
Torsin-1A-interacting protein 1 (Homo sapiens), sequence (Q5JTV8 whole entry, looked up): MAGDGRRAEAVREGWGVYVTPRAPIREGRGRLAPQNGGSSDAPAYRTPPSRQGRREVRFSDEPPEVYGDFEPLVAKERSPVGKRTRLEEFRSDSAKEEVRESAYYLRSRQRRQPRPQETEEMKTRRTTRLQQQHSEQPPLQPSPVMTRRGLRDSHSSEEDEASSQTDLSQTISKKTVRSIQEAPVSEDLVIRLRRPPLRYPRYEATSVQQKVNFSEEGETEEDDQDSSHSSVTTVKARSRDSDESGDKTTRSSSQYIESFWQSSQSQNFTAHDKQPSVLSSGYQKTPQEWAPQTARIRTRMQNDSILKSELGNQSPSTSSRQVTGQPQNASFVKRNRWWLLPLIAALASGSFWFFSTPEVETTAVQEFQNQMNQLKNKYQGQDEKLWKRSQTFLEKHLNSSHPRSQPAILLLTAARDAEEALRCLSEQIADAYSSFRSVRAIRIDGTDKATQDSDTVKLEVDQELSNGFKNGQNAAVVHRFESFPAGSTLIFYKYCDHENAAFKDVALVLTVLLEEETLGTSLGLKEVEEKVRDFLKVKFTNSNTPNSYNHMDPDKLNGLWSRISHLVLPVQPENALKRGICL

[20] = target: Alpha-bungarotoxin (Bungarus multicinctus) (UniProt P60615); assay: compounds binding labelled alpha-BTX control protein – biochemical, small-molecule microarray, Alexa647 label, 635/667 nm fluorescence, artefact control for SMM control protein annotation, profiling panel (AID 1117); conditions: alpha-BTX-A647 binding fluorescence, higher = more signal
Alpha-bungarotoxin (Bungarus multicinctus), sequence (P60615 whole entry, looked up): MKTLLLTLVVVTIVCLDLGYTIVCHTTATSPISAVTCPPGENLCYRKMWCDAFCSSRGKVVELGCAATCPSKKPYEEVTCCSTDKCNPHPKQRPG

Structure (SMILES)	composite z-score [1]	composite z-score [2]	composite z-score [3]	z-score [4]	composite z-score [5]	composite z-score [6]	composite z-score [7]	composite z-score [8]	composite z-score [9]	composite z-score [10]	composite z-score [11]	z-score [12]	composite z-score [13]	composite z-score [14]	composite z-score [15]	composite z-score [16]	composite z-score [17]	composite z-score [18]	composite z-score [19]	composite z-score [20]
C/C(=N\O)C(=O)NCCCCCNC(=O)OCc1ccccc1	0.807	-0.186	-0.472	-0.508 (inactive)	0.554	0.777	0.479	1.03	0.497	0.102	0.63	-0.0365	0.516	0.169	-0.269	0.0115	-0.262	0.32	0.371	1.06
CCCNC(=O)[C@@H]1c2ccccc2C(=O)N(C2CCCCC2)[C@H]1c1ccc(CO)cc1	0.941	0.331	0.533	-0.618 (inactive)	0.965	1.3	0.432	0.958	0.315	0.397	1.44	-1.32	0.454	0.674	-0.616	-0.131	0.131	-0.278	0.65	0.765
C#CCCCON=C1C[C@@H](O)[C@@H](O)[C@@H]2[C@@H]3C(=O)N(Cc4ccc5c(c4)OCO5)C(=O)[C@@H]3CC[C@H]12	0.419	-0.254	-0.463	-0.16 (inactive)	1.34	0.253	0.328	0.578	0.59	-0.345	1.36	-0.0463	0.774	0.601	-0.783	-0.0735	0.0796	-0.326	1.34	0.24
COc1cc2c(cc1OC)CN(C(=O)[C@H]1[C@@H]3C(=O)O[C@@H](c4ccccc4)[C@@H](c4ccccc4)N3[C@@H](c3ccc(O)cc3)[C@]13C(=O)Nc1ccc(C#CC4(O)CCCCCC4)cc13)CC2	1.75	0.458	0.46	-0.81 (inactive)	1.4	1.36	0.853	1.46	1.1	0.616	1.4	-1.47	1.36	2.21	1.2	0.808	0.382	2.35	3.48	2.79
CCCC=C(CCC)[C@@H](NC(=O)c1ccc(C(F)(F)F)cc1)c1ccccc1	0.658	0.559	0.622	-3.52 (inactive)	-0.433	0.662	-0.405	0.0071	-0.446	0.0953	1.17	-1.43	-0.0957	0.815	0.793	0.0094	0.213	0.644	0.432	0.25
